E coli Lon inh: inhibitors of E. coli Lon protease, primary screen, biochemical, fluorescence polarization; purified E. coli Lon protease; AID 602123, 2011; P0A9M0; actives 0.42% (n = 360,000); inhibition, % at 7.94 µM; in the data active = inhibition above about 13%, passing the limit was not always enough;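 note: 0% = enzyme with probe and DMSO and 100% = no enzyme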
BCLXL inh: inhibitors of human Bcl-xL, primary screen, biochemical, fluorescence polarization, HTS; Bcl-2-like protein 1 (Homo sapiens), Q07817; GST-Bcl-xL / FITC-Bim BH3 peptide fluorescence polarization; inhibition, % at 10.9 µM; actives 0.7% (n = 320,000);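 active = inhibition above the mean of all tested compounds plus 3 SD, cutoff set per campaign, cut at about 30% in these data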;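 note: 0% = DMSO wells and 100% = unlabeled Bim-BH3 peptide competitor; inhibitors lower millipolarization by displacing the labeled peptide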
MEX-5 binding: MEX-5 zinc finger RNA-binding disruptors – biochemical, C. elegans, fluorescence polarization, MLPCN library, primary screen; activity score (negative = inhibition of binding), % at 10 µM; actives 0.38% (n = 300,000); MEX-5/FITC-TCR2 RNA binding; hits give low values; Zinc finger protein mex-5 (Caenorhabditis elegans), Q9XUB2;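 active = inhibition past about -25% in most replicates, and total fluorescence under double the plate's negative control median, limit read from the data; inconclusive = replicates evenly split on the limit, or fluorescence at least double controls; inactive = too little inhibition in most replicates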;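 note: 0% = DMSO and -100% = 5 µM competing unlabeled TCR2 RNA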
EBV gp42 inh: Epstein-Barr virus gp42 inhibitors, primary screen, biochemical, uHTS, fluorescence polarization; Glycoprotein 42 (Epstein-Barr virus (strain AG876)), Q1HVG2; Fluorescence polarization binding assay, mP read-out; inhibition, % (tested at 21.74 µM); actives 0.42% (n = 220,000); in the data active = inhibition above about 50%
Target sequence (Q1HVG2 whole entry, looked up): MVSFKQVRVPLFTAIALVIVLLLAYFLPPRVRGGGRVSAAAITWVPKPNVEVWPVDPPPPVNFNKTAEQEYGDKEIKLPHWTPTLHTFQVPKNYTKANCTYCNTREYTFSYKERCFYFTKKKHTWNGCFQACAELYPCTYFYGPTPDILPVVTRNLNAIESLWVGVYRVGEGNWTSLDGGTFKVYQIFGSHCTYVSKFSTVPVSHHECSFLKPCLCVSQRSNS
MCL1-BIM inh: inhibitors of MCL1 binding to BIM-BH3, primary screen, biochemical, fluorescence polarization | Induced myeloid leukemia cell differentiation protein Mcl-1 (Homo sapiens), Q07820 | GST-MCL1 / FITC-Bim-BH3 fluorescence polarization | inhibition, % at 10.9 µM | actives 0.68% (n = 320,000) | AID 2057, 2009;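 active = inhibition above the mean inhibition of all tested compounds plus 3 SD, set per campaign, cut at about 40% in these data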;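 note: 0% = DMSO wells and 100% = unlabeled Bim-BH3 peptide control; higher means more loss of mP so more displacement of Bim peptide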
GLD-1 TGE inh: GLD-1/TGE RNA complex disruptors, primary screen, biochemical, fluorescence polarization; Female germline-specific tumor suppressor gld-1 (Caenorhabditis elegans), Q17339; purified GLD-1 + fluorescein TGE RNA; inhibition, % at 5.96 µM; actives 0.44% (n = 320,000); AID 2280, 2010;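 active = percent inhibition above a per-plate cutoff, the plate mean of test compounds plus 3 SD, cut at about 30% in these data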;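 note: 0% = DMSO wells with GLD-1 and probe and 100% = wells lacking GLD-1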
Target sequence (Q17339 whole entry, looked up): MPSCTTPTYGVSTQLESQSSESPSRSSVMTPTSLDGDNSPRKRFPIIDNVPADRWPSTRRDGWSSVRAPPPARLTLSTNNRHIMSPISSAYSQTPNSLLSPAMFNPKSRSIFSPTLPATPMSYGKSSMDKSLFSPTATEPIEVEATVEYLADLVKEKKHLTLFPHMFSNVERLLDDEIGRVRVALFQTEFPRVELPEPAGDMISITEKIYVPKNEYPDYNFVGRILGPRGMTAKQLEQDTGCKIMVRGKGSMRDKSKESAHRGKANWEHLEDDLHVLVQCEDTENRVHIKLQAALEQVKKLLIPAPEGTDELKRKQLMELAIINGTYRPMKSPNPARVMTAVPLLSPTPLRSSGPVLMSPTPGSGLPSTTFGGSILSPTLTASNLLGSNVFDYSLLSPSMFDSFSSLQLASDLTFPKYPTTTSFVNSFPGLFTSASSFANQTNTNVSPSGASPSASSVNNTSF
Starred values were filed as active, the others as inactive; i = inactive; ? = inconclusive; . = not tested or not shown; + = active, no number. Shown are actives, neighbours in structure and some others; about 1.5% of the full set was active somewhere.

SMILES	E coli Lon inh	BCLXL inh	MEX-5 binding	EBV gp42 inh	MCL1-BIM inh	GLD-1 TGE inh
O=C(NC1CC1)c1ccc(NS(=O)(=O)c2ccc(F)cc2)cc1	4.8	-2.5	0.0	.	-9.7	7.5
Cc1nc2ccccn2c1CN(C)C(=O)C1CCC(=O)N(Cc2cccc(F)c2)C1 (stereo not drawn)	-2.8	0.3	.	.	-0.9	2.4
Cc1cccc(-n2cnc3c(c2=O)c2nc4ccccc4nc2n3Cc2ccco2)c1	-4.6	11.4	-1.6	.	17.7	-3.3
CCOC(=O)/C=C/COc1ccccc1[N+](=O)[O-]	0.2	-2.5	1.0	-19.9	-2.6	2.1
CCOC(=O)CC(=O)CSC1=C(C#N)C(c2ccccc2OC)CC(=O)N1 (stereo not drawn)	-16.0	30.9*	-1.2	-3.8	-8.7	1.5
Cc1ccc(S(=O)(=O)N2CCN(c3nccnc3C#N)CC2)cc1	-0.4	2.1	2.1	-6.7	2.0	-2.9
CCOC(=O)c1cc2c(=O)n3ccccc3nc2n(C(C)C)c1=NC(=O)c1ccncc1	-6.4	4.9	-32.0*	-22.2	1.6	9.1
COc1ccc(-n2c(O)c(/C=N/Nc3nc(C)cc(C)n3)c3ccccc3c2=O)cc1OC	4.4	7.6	0.8	-6.0	3.8	-3.8
CC(C)c1ccc(/C=C2\Oc3c(ccc(O)c3CN3CCN(C)CC3)C2=O)cc1	-83.4	41.2*	-20.1	-27.9	35.7	-5.9
Oc1ccc(O)c(-c2cnns2)c1	19.3	19.0	-63.1*	-23.2	13.8	13.7
N#Cc1c(-c2ccccc2)cc(-c2ccc3c(c2)OCO3)[nH]c1=O	-0.4	-0.5	.	.	-8.8	1.8
COc1ccc(CNC(=O)COC(=O)c2ccc(Br)cc2)cc1	-6.4	32.7*	1.0	-10.6	2.4	-0.2
Cc1ccccc1NC(=O)c1ccc2c(O)c(S(=O)(=O)c3ccccc3)c(=O)[nH]c2c1	-2.5	10.8	-4.4	.	5.0	1.2
CC(=O)c1ccc(NC(=O)CSc2ccsc2[N+](=O)[O-])cc1	-12.3	.	-4.4	51.1*	.	.
Cc1ccc(NC(=O)CN2C(=O)/C(=C3\SC(=S)N(C4CCS(=O)(=O)C4)C3=O)c3ccccc32)cc1 (stereo not drawn)	0.5	.	.	105.0*	.	.
c1ccc2c(c1)nc(N1CCOCC1)c1nnnn12	-22.4	43.4*	-4.9	41.1	26.4	16.9
O=C1NC(=S)S/C1=C\c1ccc(SCc2ccco2)o1	7.1	65.6*	.	-53.2	75.5*	12.6
Clc1ccc2[nH]c(-c3ccccc3)cc2c1	-6.4	+	-1.1	7.3	2.4	3.9
CCN(CC)c1ccc2cc(S(=O)(=O)c3ccc(Cl)cc3)c(=O)oc2c1	-37.8	-0.9	-5.7	159.2*	-12.2	-28.2
O=C(NCC(c1cccnc1)N1CCN(c2ccc(F)cc2)CC1)c1ccco1 (stereo not drawn)	1.6	151.0*	-1.2	-14.1	0.1	4.5
O=S(=O)(NNC(=S)Nc1ccc(S(=O)(=O)Nc2ncccn2)cc1)c1ccc(Br)cc1	12.0	1.7	-99.2*	.	-1.7	-0.4
CN(C)c1cccc(C(=O)N(C)C2CCCN(Cc3ccccc3F)C2)c1 (stereo not drawn)	8.7	4.7	1.4	.	3.0	-2.2
CC(Sc1nc(N2CCOCC2)c2c(c1C#N)CC(C)(C)OC2)C(=O)O (stereo not drawn)	-18.3	31.3*	0.2	.	-5.3	-10.2
CC(=O)c1ccc(S(=O)(=O)N2CCn3cccc3C2C)cc1 (stereo not drawn)	-6.5	42.8*	.	.	41.7*	19.6
Cc1ccccc1NC(=O)Cc1nnc(SCC(=O)N2CCOCC2)n1C	2.9	1.2	2.0	.	6.0	-0.8
SMILES	E coli Lon inh	BCLXL inh	MEX-5 binding	EBV gp42 inh	MCL1-BIM inh	GLD-1 TGE inh
O=C1CSC(=S)N1N1C(=O)c2cccc([N+](=O)[O-])c2C1=O	.	18.6	-27.8*	-2.9	30.6	4.9
COc1cccc(C(=O)NCCSCc2c(F)cccc2Cl)c1	3.4	5.6	1.9	.	1.8	5.6
O=S(=O)(Nc1nc2ccccc2nc1NCc1ccco1)c1ccc(Cl)cc1	-7.1	15.9	3.7	32.2	13.4	4.1
CCCCOc1ccc2c(c1)C(=O)c1cc(O)ccc1-2	8.5	4.6	-0.5	0.7	8.9	139.2*
Cc1ccc(S(=O)(=O)CCSc2nc(C)cc(C(F)(F)F)c2C#N)cc1	-9.8	-13.2	-54.0*	-103.3	-32.7	-13.6
O=[N+]([O-])C1C(c2ccccc2)=NOC1c1ccccc1O (stereo not drawn)	-7.0	-3.5	0.5	.	-1.7	7.5
CC(=O)/C(N=Nc1nc2c([nH]1)c(=O)n(C)c(=O)n2C)=C(\C)O	7.6	9.4	-36.0*	15.4	14.9	10.8
O=C(Nc1nc2n(n1)C(c1ccc(F)cc1)CC(c1ccccc1)N2)c1ccco1 (stereo not drawn)	6.9	5.1	1.7	-4.6	-1.1	3.4
Cc1cc(O)c(-c2cc(O)c(C)cc2O)cc1O	13.3	19.6	-79.8*	-19.9	19.1	16.0
Clc1ccc2nc(COc3ccccc3)[nH]c2c1	-2.8	0.6	-1.9	.	7.2	5.2
CCOC(=O)COn1c(=O)c(-c2ccc(OC)cc2)[n+]([O-])c2ccccc21	6.2	3.6	0.8	.	-0.7	1.9
CN1/C(=C\C=N\NC(=O)c2cccnc2)C(C)(C)c2ccccc21	-0.3	5.5	-2.3	-19.9	7.9	7.1
O=C(NN1C(=O)/C(=C/c2ccc(O)cc2)SC1=S)c1cccc(O)c1	-374.6	-46.6	?	.	-110.3	-108.1
CCOC(=O)C1CCN(S(=O)(=O)c2ccc3oc(=O)ccc3c2)CC1	15.5	0.6	2.1	.	0.4	1.9
Cc1n[nH]c(=O)nc1N/N=C/c1ccc(O)c([N+](=O)[O-])c1	-3.5	2.6	-27.6*	-15.8	-5.4	7.5
Cc1cnc(C(=O)OCc2nc3ccsc3c(=O)[nH]2)cn1	-26.2	30.3*	.	.	36.2	14.1
CCOCCCNC(=O)CCC(=O)NNc1nc2ccccc2c2nc(C)nn12	-1.0	-4.5	-39.0*	-25.7	5.3	2.6
O=C(COC(=O)CCc1c[nH]c(=O)[nH]1)Nc1ccccc1	24.0*	17.5	.	-15.6	17.9	13.3
CCCc1nc2ccc(C)cn2c1Cc1ccc(OC)cc1C	-10.1	.	.	.	.	.
